# Experimental data reported in the supplement of paper PMC4466140.
# What was measured:
# Assay in all cases: SPOT peptide array binding signal intensity (averaged, normalized) (arbitrary units (background-subtracted, floor 0; scale differs between SH3 domains)); higher = stronger binding of the SH3 domain to the peptide
# AgAbp1 = target: AgAbp1
# Method: (§1)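 GST-tagged SH3 domains from S. cerevisiae (Sc), A. gossypii (Ag), C. albicans (Ca) and S. pombe (Sp) were incubated at 10 ug/ml overnight at 4 C on cellulose SPOT membranes carrying 292 synthetic 15-mer peptides mined from the S. cerevisiae proteome (cysteines replaced by serines). Binding was detected with anti-GST antibody, HRP secondary and chemiluminescence, quantified with Genespotter, and reported as normalized spot intensities averaged over biological replicates.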
# AgBbc1 = target: AgBbc1
# Method: as §1
# AgBem1-D1 = target: AgBem1-D1
# Method: as §1
# AgBzz1-D1 = target: AgBzz1-D1
# Method: as §1
# AgBzz1-D2 = target: AgBzz1-D2
# Method: as §1
# AgCyk3 = target: AgCyk3
# Method: as §1
# AgFus1 = target: AgFus1
# Method: as §1
# AgHof1 = target: AgHof1
# Method: as §1
# AgHse1 = target: AgHse1
# Method: as §1
# AgLsb1 = target: AgLsb1
# Method: as §1
# AgLsb4 = target: AgLsb4
# Method: as §1
# AgMyo5 = target: AgMyo5
# Method: as §1
# AgNbp2 = target: AgNbp2
# Method: as §1
# AgRvs167 = target: AgRvs167
# Method: as §1
# AgSho1 = target: AgSho1
# Method: as §1
# AgSla1-D1-D2 = target: AgSla1-D1-D2
# Method: as §1
# AgSla1-D3 = target: AgSla1-D3
# Method: as §1
# CaAbp1-D1 = target: CaAbp1-D1
# Method: as §1
# CaAbp1-D2 = target: CaAbp1-D2
# Method: as §1
# CaBbc1 = target: CaBbc1
# Method: as §1
# CaBem1-D1 = target: CaBem1-D1
# Method: as §1
# CaBzz1-D1 = target: CaBzz1-D1
# Method: as §1
# CaBzz1-D2 = target: CaBzz1-D2
# Method: as §1
# CaCyk3 = target: CaCyk3
# Method: as §1
# CaFus1 = target: CaFus1
# Method: as §1
# CaHof1 = target: CaHof1
# Method: as §1
# CaHse1 = target: CaHse1
# Method: as §1
# CaLsb1 = target: CaLsb1
# Method: as §1
# CaLsb4 = target: CaLsb4
# Method: as §1
# CaMyo5 = target: CaMyo5
# Method: as §1
# CaNbp2 = target: CaNbp2
# Method: as §1
# CaRvs167 = target: CaRvs167
# Method: as §1
# CaRvs167-3 = target: CaRvs167-3
# Method: as §1
# CaSho1 = target: CaSho1
# Method: as §1
# CaSla1-D1-D2 = target: CaSla1-D1-D2
# Method: as §1
# CaSla1-D3 = target: CaSla1-D3
# Method: as §1
# ScAbp1 = target: ScAbp1
# Method: as §1
# ScBbc1 = target: ScBbc1
# Method: as §1
# ScBem1-D1 = target: ScBem1-D1
# Method: as §1
# ScBzz1-D1 = target: ScBzz1-D1
# Method: as §1
# ScBzz1-D2 = target: ScBzz1-D2
# Method: as §1
# ScCyk3 = target: ScCyk3
# Method: as §1
# ScFus1 = target: ScFus1
# Method: as §1
# ScHof1 = target: ScHof1
# Method: as §1
# ScHse1 = target: ScHse1
# Method: as §1
# ScLsb1 = target: ScLsb1
# Method: as §1
# ScLsb2 = target: ScLsb2
# Method: as §1
# ScLsb3 = target: ScLsb3
# Method: as §1
# ScLsb4 = target: ScLsb4
# Method: as §1
# ScMyo3 = target: ScMyo3
# Method: as §1
# ScMyo5 = target: ScMyo5
# Method: as §1
# ScNbp2 = target: ScNbp2
# Method: as §1
# ScPex13 = target: ScPex13
# Method: as §1
# ScRvs167 = target: ScRvs167
# Method: as §1
# ScSho1 = target: ScSho1
# Method: as §1
# ScSla1-D1-D2 = target: ScSla1-D1-D2
# Method: as §1
# ScSla1-D3 = target: ScSla1-D3
# Method: as §1
# SpAbp1-D1 = target: SpAbp1-D1
# Method: as §1
# SpBbc1 = target: SpBbc1
# Method: as §1
# SpBzz1-D1 = target: SpBzz1-D1
# Method: as §1
# SpBzz1-D2 = target: SpBzz1-D2
# Method: as §1
# SpCyk3 = target: SpCyk3
# Method: as §1
# SpHof1 = target: SpHof1
# Method: as §1
# SpHof1-2 = target: SpHof1-2
# Method: as §1
# SpHof1-3 = target: SpHof1-3
# Method: as §1
# SpHse1 = target: SpHse1
# Method: as §1
# SpLsb1 = target: SpLsb1
# Method: as §1
# SpLsb4 = target: SpLsb4
# Method: as §1
# SpMyo1 = target: SpMyo1
# Method: as §1
# SpNbp2 = target: SpNbp2
# Method: as §1
# SpPex13 = target: SpPex13
# Method: as §1
# SpRvs167 = target: SpRvs167
# Method: as §1
# SpSla1-D1-D2 = target: SpSla1-D1-D2
# Method: as §1
# SpSla1-D3 = target: SpSla1-D3
# Method: as §1
binder,measurement,setting,value
KRKRRLPVSEDTNTK,SPOT peptide array binding signal intensity,AgAbp1,42.5
same,SPOT peptide array binding signal intensity,AgBbc1,25
same,SPOT peptide array binding signal intensity,AgBem1-D1,322
same,SPOT peptide array binding signal intensity,AgBzz1-D1,26.5
same,SPOT peptide array binding signal intensity,AgBzz1-D2,47.5
same,SPOT peptide array binding signal intensity,AgCyk3,1
same,SPOT peptide array binding signal intensity,AgFus1,519
same,SPOT peptide array binding signal intensity,AgHof1,87
same,SPOT peptide array binding signal intensity,AgHse1,656
same,SPOT peptide array binding signal intensity,AgLsb1,1.5
same,SPOT peptide array binding signal intensity,AgLsb4,46.5
same,SPOT peptide array binding signal intensity,AgMyo5,1.5
same,SPOT peptide array binding signal intensity,AgNbp2,213
same,SPOT peptide array binding signal intensity,AgRvs167,3.5
same,SPOT peptide array binding signal intensity,AgSho1,53
same,SPOT peptide array binding signal intensity,AgSla1-D1-D2,25.5
same,SPOT peptide array binding signal intensity,AgSla1-D3,7
same,SPOT peptide array binding signal intensity,CaAbp1-D1,514
same,SPOT peptide array binding signal intensity,CaAbp1-D2,626
same,SPOT peptide array binding signal intensity,CaBbc1,97
same,SPOT peptide array binding signal intensity,CaBem1-D1,3
same,SPOT peptide array binding signal intensity,CaBzz1-D1,85
same,SPOT peptide array binding signal intensity,CaBzz1-D2,69.8
same,SPOT peptide array binding signal intensity,CaCyk3,24
same,SPOT peptide array binding signal intensity,CaFus1,1030
same,SPOT peptide array binding signal intensity,CaHof1,0.5
same,SPOT peptide array binding signal intensity,CaHse1,49
same,SPOT peptide array binding signal intensity,CaLsb1,0.75
same,SPOT peptide array binding signal intensity,CaLsb4,154
same,SPOT peptide array binding signal intensity,CaMyo5,3
same,SPOT peptide array binding signal intensity,CaNbp2,255
same,SPOT peptide array binding signal intensity,CaRvs167,8.67
same,SPOT peptide array binding signal intensity,CaRvs167-3,9.75
same,SPOT peptide array binding signal intensity,CaSho1,288
same,SPOT peptide array binding signal intensity,CaSla1-D1-D2,8
same,SPOT peptide array binding signal intensity,CaSla1-D3,8.75
same,SPOT peptide array binding signal intensity,ScAbp1,30
same,SPOT peptide array binding signal intensity,ScBbc1,30
same,SPOT peptide array binding signal intensity,ScBem1-D1,183
same,SPOT peptide array binding signal intensity,ScBzz1-D1,15.5
same,SPOT peptide array binding signal intensity,ScBzz1-D2,16.5
same,SPOT peptide array binding signal intensity,ScCyk3,143
same,SPOT peptide array binding signal intensity,ScFus1,298
same,SPOT peptide array binding signal intensity,ScHof1,3.5
same,SPOT peptide array binding signal intensity,ScHse1,1340
same,SPOT peptide array binding signal intensity,ScLsb1,1.5
same,SPOT peptide array binding signal intensity,ScLsb2,11
same,SPOT peptide array binding signal intensity,ScLsb3,562
same,SPOT peptide array binding signal intensity,ScLsb4,16
same,SPOT peptide array binding signal intensity,ScMyo3,5.75
same,SPOT peptide array binding signal intensity,ScMyo5,6.75
same,SPOT peptide array binding signal intensity,ScNbp2,210
same,SPOT peptide array binding signal intensity,ScPex13,0.5
same,SPOT peptide array binding signal intensity,ScRvs167,16.3
same,SPOT peptide array binding signal intensity,ScSho1,808
same,SPOT peptide array binding signal intensity,ScSla1-D1-D2,261
same,SPOT peptide array binding signal intensity,ScSla1-D3,103
same,SPOT peptide array binding signal intensity,SpAbp1-D1,214
same,SPOT peptide array binding signal intensity,SpBbc1,3
same,SPOT peptide array binding signal intensity,SpBzz1-D1,40
same,SPOT peptide array binding signal intensity,SpBzz1-D2,≤ 0
same,SPOT peptide array binding signal intensity,SpCyk3,6.5
same,SPOT peptide array binding signal intensity,SpHof1,150
same,SPOT peptide array binding signal intensity,SpHof1-2,12
same,SPOT peptide array binding signal intensity,SpHof1-3,602
same,SPOT peptide array binding signal intensity,SpHse1,391
same,SPOT peptide array binding signal intensity,SpLsb1,5.75
same,SPOT peptide array binding signal intensity,SpLsb4,268
same,SPOT peptide array binding signal intensity,SpMyo1,3.5
same,SPOT peptide array binding signal intensity,SpNbp2,331
same,SPOT peptide array binding signal intensity,SpPex13,8.5
same,SPOT peptide array binding signal intensity,SpRvs167,2.83
same,SPOT peptide array binding signal intensity,SpSla1-D1-D2,≤ 0
same,SPOT peptide array binding signal intensity,SpSla1-D3,6
KTKQQKPAIPQKKSF,SPOT peptide array binding signal intensity,SpBzz1-D2,2
same,SPOT peptide array binding signal intensity,SpCyk3,≤ 0
same,SPOT peptide array binding signal intensity,SpHof1,0.5
same,SPOT peptide array binding signal intensity,SpHof1-2,5.75
same,SPOT peptide array binding signal intensity,SpHof1-3,134
same,SPOT peptide array binding signal intensity,SpHse1,3.75
same,SPOT peptide array binding signal intensity,SpLsb1,5.5
same,SPOT peptide array binding signal intensity,SpLsb4,22.5
same,SPOT peptide array binding signal intensity,SpMyo1,5
same,SPOT peptide array binding signal intensity,SpNbp2,≤ 0
same,SPOT peptide array binding signal intensity,SpPex13,≤ 0
same,SPOT peptide array binding signal intensity,SpRvs167,1
same,SPOT peptide array binding signal intensity,SpSla1-D1-D2,3
same,SPOT peptide array binding signal intensity,SpSla1-D3,1
VQKRKLPLPGSIASA,SPOT peptide array binding signal intensity,AgAbp1,40
same,SPOT peptide array binding signal intensity,AgBbc1,39.2
same,SPOT peptide array binding signal intensity,AgBem1-D1,7.25
same,SPOT peptide array binding signal intensity,AgBzz1-D1,47.8
same,SPOT peptide array binding signal intensity,AgBzz1-D2,90.2
same,SPOT peptide array binding signal intensity,AgCyk3,0.5
same,SPOT peptide array binding signal intensity,AgFus1,≤ 0
same,SPOT peptide array binding signal intensity,AgHof1,24.6
same,SPOT peptide array binding signal intensity,AgHse1,58.5
same,SPOT peptide array binding signal intensity,AgLsb1,≤ 0
same,SPOT peptide array binding signal intensity,AgLsb4,≤ 0
same,SPOT peptide array binding signal intensity,AgMyo5,6.25
same,SPOT peptide array binding signal intensity,AgNbp2,≤ 0
same,SPOT peptide array binding signal intensity,AgRvs167,0.75
same,SPOT peptide array binding signal intensity,AgSho1,1.5
same,SPOT peptide array binding signal intensity,AgSla1-D1-D2,6.5
same,SPOT peptide array binding signal intensity,AgSla1-D3,≤ 0
same,SPOT peptide array binding signal intensity,CaAbp1-D1,419
same,SPOT peptide array binding signal intensity,CaAbp1-D2,782
same,SPOT peptide array binding signal intensity,CaBbc1,442
same,SPOT peptide array binding signal intensity,CaBem1-D1,13
same,SPOT peptide array binding signal intensity,CaBzz1-D1,94
same,SPOT peptide array binding signal intensity,CaBzz1-D2,44.6
same,SPOT peptide array binding signal intensity,CaCyk3,≤ 0
same,SPOT peptide array binding signal intensity,CaFus1,≤ 0
same,SPOT peptide array binding signal intensity,CaHof1,≤ 0
same,SPOT peptide array binding signal intensity,CaHse1,≤ 0
same,SPOT peptide array binding signal intensity,CaLsb1,≤ 0
same,SPOT peptide array binding signal intensity,CaLsb4,≤ 0
same,SPOT peptide array binding signal intensity,CaMyo5,0.5
